According to PubChem BioAssay (Tox21):
Results filed as inconclusive are left out. A number with no mark means an inactive call. Calls follow the shape of the dose curve; as a rule, active = well fitted inhibition curve with a large enough effect in the repeat runs; inconclusive = weak or mixed curves; inactive = flat fitted curve, though single readings scatter.

Assay: qHTS assay to identify small molecule HDAC inhibitors (AID 1259364); also: top concentration of the series differs between compounds; nearly all actives have a fitted effect of over 45% in size
Details: HCT-116 HDAC-Glo I/II luminescence, 2 h; series mostly up to 92.4 µM; activity change, negative = inhibition: at the top concentration
Source text: U.S. Tox21 Program National Center for Advancing Translational Sciences [NCATS] NIH Chemical Genomics Center [NCGC] U.S. Environmental Protection Agency [EPA] National Institutes of Environmental Health Sciences [NIEHS] National Toxicology Program [NTP] U.S. Food and Drug Administration [FDA] Tox21 Assay Overview: Histone deacetylases (HDACs) are a group of epigenetic enzymes that regulate gene expression by histone deacetylation. HDACs are capable of introducing epigenetic modifications and such aberrations contribute to the onset and progression of several human diseases, thus making HDACs a popular therapeutic target. For identifying endogenous class I/II HDAC inhibitors a homogenous, luminogenic HDAC I/II cell based assay was used to measure the relative activity of class I and II HDACs from cells. Wild type HCT-116 cells were used to screen Tox21 libraries for identifying class I/II HDAC inhibitors.
Tox21 Assay Protocol Summary: HCT-116 cells were dispensed at 1,500 per well in 5uL of culture medium into white solid bottom 1536-well plates (Greiner Bio-One, Monroe, NC) using a Multidrop Combi (Thermo Scientific, Waltham, MA) dispenser. The assay plates were incubated at 37 C and 5% CO2 for an overnight, and then 23nL of compounds dissolved in DMSO and positive control were transferred using a Pintool station (Wako, San Diego, CA). The assay plates were incubated at 37C and 5% CO2 for 2hr. After compound treatment, 4uL of HDAC-Glo reagent (Promega Corporation, Madison, WI) was added to each well of the assay plates using Flying Reagent Dispenser (FRD, Aurora Discovery, San Diego, CA) and incubated the assay plates at room temperature for 30min. The luminescence signal was quantified using a ViewLux plate reader (Perkin Elmer, Shelton, CT).
% is scaled to controls: 0 for no effect and ±100 for the full control effect.

Row | Compound | activity change, negative = inhibition
1 | CC(C)C[P+](C)(CC(C)C)CC(C)C | 0.873%
2 | C[n+]1ccccc1/C=N/O | 2.58% [at 42.5 µM]
3 | CC/C=C\CCCCCCCCCCOC(C)=O | 2.51%
4 | CCOCCOCCOC(C)=O | 0.33%
5 | Cc1ccccc1C#N | -1.79%
6 | CCCCC(O)/C=C(C)/C=C/C=C/C(=O)N1CCCC1=O (stereo not given) | 3.32% [at 42.5 µM]
7 | CC(CC(=O)Cl)CC(C)(C)C (stereo not given) | 3.89%
8 | Cc1ccccc1OCC(=O)O | -7.96%
9 | N#Cc1cc(NC(=O)C(=O)O)c(Cl)c(NC(=O)C(=O)O)c1 | 2.08% [at 42.5 µM]
10 | CCCCC(CC)CCC(CC(C)C)OS(=O)(=O)O (stereo not given) | 5.24%
11 | C/C=C(\C)C(=O)OC/C=C(\C)CCC=C(C)C | -5.7%
12 | CCCCCCCCCCCCCCCC/C=C/C1CC(=O)OC1=O (stereo not given) | -1.5% [at 42.5 µM]
13 | C/C=C(\C)C=O | -0.462%
14 | CNCCc1ccccn1 | -4.6% [at 42.5 µM]
15 | Cc1ccc(NC(N)=O)cc1 | -10.8%
16 | CCC(C)SSC(C)CC (stereo not given) | -6.72%
17 | COCc1nnc(-c2ccc[n+]([O-])c2)n1-c1c(Cl)c(Cl)cc2[nH]c(=O)c(=O)[nH]c12 | -4.27%
18 | CC(C)(C)C(=O)CC(=O)C(C)(C)C | 4.98%
19 | CCOC(=O)CC(C(C)=O)C(C)=O | 3.52%
20 | CC(=O)c1ccc2ccc3ccccc3c2c1 | -5.38%

Row | Compound | activity change, negative = inhibition
21 | Cc1ccc(OC(=O)CC(C)C)cc1 | -2.74%
22 | COC(C)(C)CC(C)=O | -1.66%
23 | CCCCCCCCCCCCCCCC(=O)OC | 2.36% [at 19 µM]
24 | COC(=O)c1ccccc1Cl | 5.35%
25 | COC(=O)c1c(C)cc(O)c(C)c1O | 1.57%
26 | COc1cc(S(N)(=O)=O)cc(C(=O)O)c1OC | 0.418% [at 42.5 µM]
27 | Cc1ccc2cccnc2c1 | 0.171%
28 | CC(=O)SC[C@@H](C)C(=O)N1CCC[C@H]1C(=O)N[C@@H](Cc1ccccc1)C(=O)O | -1.31% [at 42.5 µM]
29 | CC(C)c1cc(C(C)C)cc(C(C)C)c1 | 1.96%
30 | CC(CN1CC(=O)NC(=O)C1)N1CC(=O)NC(=O)C1 (stereo not given) | -0.72%
31 | CC(=O)OC/C=C(/C)CCC=C(C)C | 7.34%
32 | CCC(=O)OCCOc1ccccc1 | -1.1%
33 | O=C1CC2(CCCC2)CC(=O)N1CCNCC1COc2ccccc2O1 (stereo not given) | 2.91% [at 42.5 µM]
34 | N#CC1(N)CCCCC1 | 4.48%
35 | C=CCON/C(CCC)=C1\C(=O)CC(C)(C)C(C(=O)OC)=C1O | 1.04%
36 | c1cc2ccc3ccc4ccc5cccc6c(c1)c2c3c4c56 | -0.743% [at 3.27 µM]
37 | CCCc1ccc(O)c(OC)c1 | 3.01%
38 | C=CC(C)(CCC=C(C)C)OC(=O)C(C)C (stereo not given) | 2.4%
39 | Clc1cc(Cl)c(Cl)c(Cl)c1Cl | -1.75%
40 | C[C@@H]1CCC[C@H](C)N1CCCC(O)(c1ccccc1)c1ccccn1 (stereo not given in full) | 8.72% [at 42.5 µM]
